From PubChem BioAssay (NCI)
Several values for one entry are separate records, joined by “and”; a condition that tells them apart may be missing. Equal entries are not always repeated. About 83,000 compounds went through this panel and 20% of them were active in at least one assay; those are over-represented in the sample as a whole.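 Cell lines were cultured in 96-well plates, exposed to a single compound concentration, and assessed for percent growth 48 hours later.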

Experiments:
Test in all cases: NCI-60 one-dose screen, 48 h (100 = growth as untreated, 0 = no growth, -100 = all killed)
Conditions in all cases: 10 µM unless noted; active = growth percent below 10; inactive = the rest
[1] = test system: NCI-H23 lung
[2] = test system: NCI-H226 lung
[3] = test system: NCI-H322M lung
[4] = test system: HOP-62 NSCLC
[5] = test system: NCI-H460 lung
[6] = test system: HOP-92 NSCLC
[7] = test system: NCI-H522 lung
[8] = test system: A549/ATCC NSCLC
[9] = test system: 786-0 renal
[10] = test system: COLO 205 colon
[11] = test system: DU-145 prostate
[12] = test system: K-562 leukemia
[13] = test system: MALME-3M melanoma
[14] = test system: MDA-MB-231 breast
[15] = test system: RXF 393 renal
[16] = test system: SF-268 CNS
[17] = test system: SF-295 CNS
[18] = test system: SF-539 CNS
[19] = test system: UACC-257 melanoma
[20] = test system: M14 melanoma

Measured: growth

O=C(O)/C=C/C=C/c1ccccc1
inactive: [1] 104% and 99.9% | [2] 99.4% and 100% | [3] 104% and 107% | [4] 102% and 105% | [5] 107% and 112% | [6] 99.5% and 102% | [7] 94.8% and 106% | [8] 98.4% and 97.8% | [9] 105% and 109% | [10] 105% and 113% | [11] 106% and 109% | [12] 114% and 110% | [13] 103% and 114% | [14] 101% and 106% | [15] 113% and 120% | [16] 101% | [17] 105% and 101% | [18] 96.7% and 98.6% | [19] 102% and 93.2% | [20] 101%

COC1C(OC(N)=O)C(O)C(Oc2ccc3c(O)c(NC(=O)c4ccc(O)c(CC=C(C)C)c4)c(=O)oc3c2C)OC1(C)C (stereo unspecified)
inactive: [1] 104% and 93.7% | [2] 104% and 90.5% | [3] 105% and 102% | [4] 101% and 98.5% | [5] 116% and 94.9% | [6] 78.6% | [7] 44.3% and 131% | [8] 105% and 103% | [9] 94.2% and 101% | [10] 108% and 104% | [11] 106% and 105% | [12] 79.4% and 116% | [13] 121% and 101% | [14] 108% and 88.2% | [15] 104% and 98.2% | [16] 104% and 97.1% | [17] 92.7% and 94.9% | [18] 98% and 97.1% | [19] 104% and 101% | [20] 102% and 99.2%

N#Cc1c[nH]n2ccnc12
inactive: [1] 99.3% | [2] 96% | [3] 98.7% | [4] 86% | [5] 119% | [6] 99.5% | [7] 87.8% | [8] 86.7% | [9] 97.3% | [10] 109% | [11] 111% | [12] 106% | [13] 106% | [14] 111% | [15] 113% | [16] 107% | [17] 99.8% | [18] 104% | [19] 97.7% | [20] 94.9%

CCOC(=O)c1ccc(C(=N)N)cc1
inactive: [1] 99% | [2] 106% | [3] 117% | [4] 108% | [5] 103% | [6] 80.2% | [7] 102% | [8] 107% | [9] 106% | [10] 114% | [11] 106% | [12] 101% | [13] 108% | [14] 120% | [15] 95.4% | [16] 104% | [17] 101% | [18] 105% | [19] 96.8% | [20] 108%

NNC(=O)Nc1ccccc1
inactive: [1] 100% | [2] 95.2% | [3] 96.1% | [4] 103% | [5] 104% | [6] 90.8% | [7] 107% | [8] 113% | [9] 99.8% | [10] 99.1% | [11] 106% | [12] 102% | [13] 99.6% | [14] 91.2% | [15] 108% | [16] 100% | [17] 96.3% | [18] 97% | [19] 108% | [20] 107%

CCC/C(=N/NC(N)=O)c1ccco1
inactive: [1] 99.1% | [2] 96.1% | [3] 96.5% | [4] 79.7% | [5] 104% | [6] 82.7% | [7] 76.3% | [8] 93.4% | [9] 89.7% | [10] 107% | [11] 109% | [12] 104% | [13] 83.8% | [14] 100% | [15] 105% | [16] 102% | [17] 98.4% | [18] 93% | [19] 98.6% | [20] 97.6%

CC1(C)OC(=O)C(=Cc2ccc(C#N)cc2)C(=O)O1
inactive: [1] 104% | [2] 92.6% | [3] 113% and 103% | [4] 90.6% and 114% | [5] 107% and 101% | [6] 87.9% | [7] 79% and 103% | [8] 77.4% | [9] 104% and 98.1% | [10] 103% and 105% | [11] 109% and 107% | [12] 101% and 96.7% | [13] 110% and 99.3% | [14] 113% and 123% | [15] 102% | [16] 104% and 102% | [17] 103% and 97.7% | [18] 111% and 105% | [19] 72.2% and 96.3% | [20] 106% and 105%

COc1ccc(CCNC(=S)NN)cc1OC
inactive: [1] 99.5% | [2] 106% | [3] 108% | [4] 117% | [5] 101% | [6] 94.8% | [7] 102% | [8] 106% | [9] 109% | [10] 112% | [11] 106% | [12] 101% | [13] 124% | [14] 114% | [15] 200% | [16] 96% | [17] 103% | [18] 95% | [19] 108% | [20] 104%

CC(C)(C)OC(=O)CC1(O)CCCCC1
inactive: [1] 101% | [2] 93.7% | [3] 111% | [4] 114% | [5] 103% | [6] 86.1% | [7] 102% | [8] 109% | [9] 101% | [10] 109% | [11] 112% | [12] 114% | [13] 117% | [14] 95.8% | [15] 108% | [16] 104% | [17] 100% | [18] 108% | [19] 109% | [20] 108%

CC1(CO)CCCC1NCCNC1CCCC1(C)CO (stereo unspecified)
inactive: [1] 109% and 107% | [2] 99.5% and 102% | [3] 139% and 98.2% | [4] 109% and 100% | [6] 82.8% and 101% | [7] 94.3% | [8] 105% and 104% | [9] 101% and 102% | [10] 114% and 103% | [11] 120% and 88.9% | [12] 110% and 99% | [13] 116% and 103% | [14] 92.2% and 113% | [15] 109% and 119% | [16] 115% and 105% | [17] 94.9% and 105% | [18] 103% and 105% | [19] 100% | [20] 96.7% and 103%

Cc1nc2c(=O)[nH]c(=S)[nH]c2[nH]c1=O
inactive: [1] 108% and 101% | [2] 100% and 104% | [3] 98% and 111% | [4] 108% and 99.1% | [6] 111% | [7] 105% and 100% | [8] 103% and 105% | [9] 112% and 107% | [10] 108% and 115% | [11] 112% and 119% | [12] 102% | [13] 108% | [14] 112% and 102% | [15] 111% and 125% | [16] 109% and 104% | [17] 111% and 94.6% | [18] 104% and 99.1% | [19] 110% and 97.8% | [20] 113% and 110%

O=C(O)COc1ccccc1F
inactive: [1] 106% | [2] 94.2% | [3] 106% | [4] 117% | [6] 96.3% | [7] 106% | [8] 110% | [9] 102% | [10] 114% | [11] 108% | [12] 92.5% | [13] 108% | [14] 115% | [15] 92.3% | [16] 107% | [17] 106% | [18] 97.4% | [19] 115% | [20] 103%

c1ccc2c[n+](Cc3ccc4ccccc4n3)ccc2c1
inactive: [1] 69.1% | [2] 85.8% | [3] 104% | [4] 80.1% | [6] 56% | [7] 84.9% | [8] 65.5% | [9] 95.3% | [10] 46.5% | [11] 99.8% | [12] 63.8% | [13] 75.7% | [14] 89.4% | [15] 91% | [16] 85.7% | [17] 91.4% | [18] 82.5% | [19] 56% | [20] 72.3%
